HCMV antiviral: human cytomegalovirus inhibition; HFF cells, HCMV-luciferase reporter, 72 h; hits give low values; activity change, negative = inhibition, % at 57.5 µM; hit rate 4.5% among 410,000; AID 1259415; in the data active = activity change below about -60%; inconclusive = no clear call, values can overlap the other calls; inactive = above about -39%; note: % is set by controls: 0 for no effect and ±100 for the full control effect
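Two-dose cell screen: HFF monolayers treated with compounds and infected with luciferase-expressing HCMV at 1 PFU/cell, 72 h at 37C, then lysed for luciferase measurement.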
SARS PLpro yeast: SARS-CoV PLP inhibition in yeast; S. cerevisiae expressing SARS-CoV PLpro, growth rescue; Potency, µM (highest dose often 32.9 µM), for the others: at the highest dose activity, positive = growth rescue, actives largely listed as activators; hit rate 0.19% among 330,000; AID 485353; calls by dose curve; note: potency is the fitted concentration of half-maximal effect; 0% is about no effect; nearly all actives have a fitted effect of over 55% in size
HCV inh: blocks hepatitis C virus; Huh7.5.1 HCVcc-Cre infection, luciferase reporter, 44 h; Potency, µM (doses to about 41.8 µM), for inactives: at the top dose activity change, negative = inhibition, usual class: inhibitors; hit rate 3.4% among 340,000; AID 651820; note: potency is the fitted concentration of half-maximal effect; % is set by controls: 0 for no effect and ±100 for the full control effect
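Infectious HCV cell culture screen: compound-treated cells (1,000/well, pre-plated 4 h) are infected with HCVcc-Cre at roughly 0.5 moi and grown 44 h. Infection is quantified by luciferase signal after 15 min substrate incubation at room temperature.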
Pf growth 48h: inhibits P. falciparum growth in the first generation, 48 h | Potency, µM (doses to about 28.7 µM), inactives show at the highest dose activity change, negative = inhibition, actives largely listed as inhibitors | hit rate 5.9% among 310,000 | P. falciparum luciferase growth in erythrocytes, 48 h | AID 504832; note: potency is the fitted concentration of half-maximal effect; % is set by controls: 0 for no effect and ±100 for the full control effect
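A one-generation exposure of luciferase-tagged malaria parasites in RPMI 1640/Albumax erythrocyte culture, 37 C and 5% CO2. Inhibition is inferred from decreased luminescence after adding detection reagent.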
Pf growth 96h: inhibits malaria parasite growth, 96 h. hit rate 6.9% among 320,000. AID 504834. P. falciparum luciferase reporter growth, 96 h. Potency, µM (titrated, usually from 28.7 µM), inactives show at the top dose activity change, negative = inhibition, usual class: inhibitors; note: potency is the fitted concentration of half-maximal effect; % is set by controls: 0 for no effect and ±100 for the full control effect
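96 h incubation, 37 C, 5% CO2, of luciferase-reporter P. falciparum-infected RBCs (2% hematocrit, 0.05% parasitemia final) with test compounds; endpoint luminescence.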
Sm TGR inh: inhibitors of Schistosoma mansoni thioredoxin glutathione reductase. Q962Y6. purified TGR, DTNB reduction, TNB absorbance 405 nm. Potency, µM (titrated, usually from 114 µM), for inactives: at the top dose activity change, negative = inhibition, most hits filed as inhibitors. hit rate 3% among 360,000. AID 485364; note: potency is the fitted concentration of half-maximal effect; % is set by controls: 0 for no effect and ±100 for the full control effect; nearly all actives have a fitted effect of over 60% in size
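First, TGR (20 nM dispensed) and NADPH were mixed with compound. Second, a 15 min room-temperature incubation followed. Third, further NADPH and then DTNB were added to start the reaction. Finally, TNB absorbance was monitored kinetically.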
Numbers without * were called inactive; u = inconclusive; x = no result given. In the library only some 15% were active in any assay of this set; here they are far more common. Unless noted, calls come from the whole dose curve; as a rule, active = well fitted curve in the direction sought with a large enough effect; inconclusive = small, poorly fitted or top-dose-only effect, or another doubt; inactive = no such curve, though single readings can be large; an effect the other way counts as inactive or inconclusive.

SMILES	HCMV antiviral	SARS PLpro yeast	HCV inh	Pf growth 48h	Pf growth 96h	Sm TGR inh
O=C(Nc1cccc(F)c1)c1cc(S(=O)(=O)NCCC2=CCCCC2)ccc1F	-72.5*	4.2%	u	u	u	-10.5%
COc1cc(/C=N/NC(=O)c2c(-c3ccccc3)noc2C)ccc1O	5.8	x	-1.3%	4.9%	2.8%	-2.5%
COc1ccc(NC(=O)c2cc(S(=O)(=O)NCCC3=CCCCC3)ccc2F)cc1	-79.6*	x	x	x	x	-3.8%
Fc1ccc(-c2nc3c4ccccc4ccn3c2Cc2ccsc2)cc1	101.1	x	x	x	x	x
CCc1ccc(NC(=O)[C@H](Cc2c[nH]c3ccccc23)NC(=O)[C@@H]2Cc3ccccc3CN2)cc1	x	5.7%	3.55µM*	u	u	9.7%
CCn1c(SCC(=O)OCc2ccccc2)nnc1-c1ccco1	26.5	3.1%	31.2%	13.4%	-27.2%	-11.9%
CCOc1ccccc1CNC(=O)C1Cc2cc(S(=O)(=O)N3CCCCC3)ccc2N1C(C)=O (centres undefined)	12.7	-0.9%	u	-20.2%	u	-19.4%
NC(=O)c1ccc[n+](Cc2ccccc2)c1	-39.2	-0.2%	15.0%	6.6%	-15.3%	1.0%
Cn1c(=O)c2c(nc(SCc3ccccn3)n2C)n(C)c1=O	x	0.1%	x	121.8%	23.1%	0.7%
COc1ccc(C(=O)Nc2cccc(NC(=O)c3cccs3)c2)cc1OC	27.5	0.0%	u	-18.5%	-17.8%	13.9%
COc1cc(/C=C(/C(=O)c2cccs2)c2nc3ccccc3[nH]2)cc(OC)c1O	-102.4*	6.8%	10µM*	x	u	35.5µM*
Cc1cccc(NC(=O)c2cc(S(=O)(=O)N(C)c3ccc(F)cc3)ccc2Cl)n1	-28.0	x	-27.7%	0.329µM*	0.37µM*	-14.0%
Cc1cccc(OCCC(=O)Nc2ccc(N3CCOCC3)cc2N2CCOCC2)c1	-6.8	-0.7%	6.2%	u	u	-12.4%
Cc1cc2cc(C(c3nnnn3C3CCCC3)N(Cc3cccnc3)Cc3ccco3)c(=O)[nH]c2cc1C (centres undefined)	-66.5*	12.5%	-8.0%	x	2.33µM*	u
COc1ccc(OC)c(NC(=O)c2c(NCc3ccc(C)o3)sc3c2CCC(C)C3)c1 (centres undefined)	-0.7	x	x	x	x	39.8µM*
CC(C(=O)N1c2ccccc2CCc2ccccc21)n1nnc(-c2ccc(N(C)C)cc2)n1 (centres undefined)	-1.8	-4.4%	u	7.38µM*	0.8%	-10.7%
CC(C)(C)NC(=O)C(c1ccco1)N(Cc1ccc2c(c1)OCO2)C(=O)c1snc(C(N)=O)c1N (centres undefined)	-20.4	0.7%	-10.1%	-20.6%	9.28µM*	0.3%
COc1ccc(Nc2oc(/C=C/c3cc(OC)c(OC)c(OC)c3)nc2C#N)cc1	16.7	x	x	x	x	-1.6%
O=C(CN1CCN(Cc2ccccc2Cl)CC1)N/N=C/c1ccco1	4.4	0.3%	10.8%	-0.3%	15.3%	0.0%
O=C(Cn1c2ccccc2c(=O)c2ccccc21)N/N=C/c1cc([N+](=O)[O-])ccc1N1CCCCCC1	-73.0*	-2.2%	2.51µM*	9.1%	22.5%	-9.8%
C=CCc1c(C)nc(C)nc1N/N=C/c1ccc(F)cc1	-2.6	2.6%	8.7%	x	-3.6%	-10.0%

Screening data deposited in PubChem by National Center for Advancing Translational Sciences (NCATS).
